Tau fluor cs: Counterscreen qHTS for Inhibitors of Tau Fibril Formation, Fluorescence Polarization; Potency, µM (titrated, usually from 57.7 µM), for inactives: at the top dose activity change, negative = decrease; tau K18 P301L Alexa594 fluorescence, heparin fibrillization; actives 0.93% (n = 280,000); further: nearly all actives have a fitted effect of over 55% in size
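Human tau K18 P301L (15 uM unlabeled, 0.24 uM Alexa 594-labeled) in 100 mM sodium acetate pH 7 with 20 uM heparin, 6 hr at 37 C. ThT 30 uM added, 1 hr ambient; Alexa 594 FP and total fluorescence read at 555/632 nm.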
TR SRC2 fluor cs: Total Fluorescence Counterscreen for Inhibitors of the Interaction of Thyroid Hormone Receptor and Steroid Receptor Coregulator 2; TRb/SRC2 Texas Red total fluorescence interference; Potency, µM (top dose mostly 106 µM), inactives show top-dose fluorescence change, negative = quenching; actives 0.29% (n = 280,000); AID 1479, 2009; active means well fitted curve in either direction with a large enough effect; inconclusive means small, poorly fitted or top-dose-only effect
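Human TRb ligand-binding domain at 0.6 uM with 20 nM Texas Red SRC2 peptide in Tris buffer containing 1 uM T3 and 5% DMSO, incubated with compound 5 h at ambient temperature. Total fluorescence (555/632 nm) calculated as parallel + 2 × perpendicular.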
TRb SRC2 PPI: qHTS for Inhibitors of the Interaction of Thyroid Hormone Receptor and Steroid Receptor Coregulator 2. AID 1469, 2008. TRbeta-SRC2 peptide binding, fluorescence polarization; receptor liganded with 1 µM T3. Thyroid hormone receptor beta (Homo sapiens), P10828. actives 0.065% (n = 280,000). Potency, µM (titrated, usually from 106 µM), inactives show at the top dose activity change, negative = inhibition, hits mostly inhibitors;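 further: plate controls were bound peptide for no effect and peptide without receptor for full effect; nearly all actives have a fitted effect of over 50% in size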
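Assay buffer: 20 mM Tris-HCl, 100 mM NaCl, 10% glycerol, 1 mM EDTA, 0.01% NP-40, 1 mM DTT, 1 uM T3, 5% DMSO; TRb LBD 0.6 uM, Texas Red SRC2 20 nM; FP after 5 hr.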
Tau ThT inhib: qHTS for Inhibitors of Tau Fibril Formation, Thioflavin T Binding. recombinant tau K18 P301L (four-repeat tau fragment), heparin-induced fibrillization, ThT fluorescence. AID 1460, 2008. Microtubule-associated protein tau (Homo sapiens), P10636. actives 2.1% (n = 270,000). Potency, µM (highest dose often 57.4 µM), for the others: at the top dose activity, negative = inhibition, actives largely listed as inhibitors; further: nearly all actives have a fitted effect of over 55% in size
Target sequence (P10636 561-689 P618L limits assumed): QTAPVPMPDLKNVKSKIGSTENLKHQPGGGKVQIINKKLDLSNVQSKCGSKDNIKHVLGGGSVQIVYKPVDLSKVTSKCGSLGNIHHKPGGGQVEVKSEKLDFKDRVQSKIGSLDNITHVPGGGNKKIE
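Tau K18 P301L fragment (15 uM unlabeled plus 0.24 uM Alexa 594-labeled) in 100 mM sodium acetate pH 7 with compound, fibrillization induced by 20 uM heparin for 6 hr at 37 C. Thioflavin T (30 uM) added, fluorescence read after 1 hr (ex 450, em 510 nm).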
Tau fibril FP: qHTS for Inhibitors of Tau Fibril Formation, Fluorescence Polarization; K18 P301L tau heparin fibrillization, Alexa594 FP, 6 h; Potency, µM (titrated, usually from 57.7 µM), without a hit: at the top dose activity, negative = inhibition, most hits filed as inhibitors; actives 0.39% (n = 280,000); AID 1468, 2008; further: nearly all actives have a fitted effect of over 55% in size
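Compound effects on tau fibrillization are measured by Alexa 594 fluorescence polarization (ex 555, em 632 nm). K18 P301L tau is used at 15 uM with 0.24 uM labeled tracer, and 20 uM heparin induces aggregation over 6 hr at 37 C.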
An asterisk follows results filed as active; ? = inconclusive; · = not tested or not shown; [ ] = dose if it differs, or a comment. The list is not random: actives were taken first. Their share in the collection is about 3%. Unless noted, the call rests on the fitted dose curve; in most records, active means well fitted curve in the direction sought with a large enough effect; inconclusive means small, poorly fitted or top-dose-only effect, or another doubt; inactive means no such curve, though single readings can be large; an effect the other way counts as inactive or inconclusive. Unless noted, on the % scale 0 is the no-effect control and ±100 the full control effect; potency means the concentration at half of the fitted maximal effect.

SMILES | Tau fluor cs | TR SRC2 fluor cs | TRb SRC2 PPI | Tau ThT inhib | Tau fibril FP
COc1cc(Cl)c(C)cc1NC(=O)CC1Oc2ccccc2NC1=O (stereo unspecified) | -25% | -26% | 2% | -5% | 3%
Cn1cccc1/C=C1\SC(=S)N(Nc2ccccc2)C1=O | ? | -4% | -2% | 3.5µM* | 4%
Cc1cc(N2CCOCC2)ccc1/C=C1\SC(=O)N(C(C)C)C1=O | ? | -2% | -10% | ? | 15%
Cc1nc(C)c(-c2csc(Nc3cccc(O)c3)n2)s1 | 18µM*[quencher] | -7% | -3% | 4.5µM* | ?
COn1c(SCc2ccc(C)cc2C)nc2ccccc2c1=O | -19% | -1% | 3% | ? | -14%
CCC(=O)N1CCc2cc(Br)cc(S(=O)(=O)N3CCCC(C(=O)NCc4cccc(OC)c4)C3)c21 (stereo unspecified) | -28% | 0.0079µM*[quencher] | -10% | ? | 4%
CSc1nc2sc3c(c2c(=O)n1Cc1ccccc1)CCC(C(C)(C)C)C3 (stereo unspecified) | -7% | ? | -16% | -10% | 0%
O=C(NCCCN1CCN(c2cccc(Cl)c2)CC1)c1ccc2nc(Cc3ccccc3)oc2c1 | ? | 1% | 4% | ? | 3%
COc1cc(NC(=O)Nc2cccc([N+](=O)[O-])c2)cc(OC)c1 | 14µM*[quencher] | -4% | -3% | ? | ?
CCOC(=O)CSc1nc(N)c(C(=O)Nc2ccc(N(C)C)cc2)s1 | ? | -2% | -9% | 16µM* | 7%
CCc1ccc(NC(=O)Cn2nc(SC)c(S(=O)(=O)c3ccc(OC)cc3)c2N)cc1 | -21% | 2% | -4% | 4% | ?
O=C(O)c1ccc(N/N=C/C2=Cc3ccccc3OC2)cc1 | 13µM*[quencher] | -11% | 0% | 4µM* | 3%
Cc1ccc(C(=O)NC(C#N)=C(Cl)Cl)cc1 | -10% | 1% | -1% | 25µM* | ?
COc1cccc(C(=O)NCCSc2c(C)[nH]c3ccccc23)c1OC | ? | -1% | -12% | · | 15%
COc1ccc(C(=O)Nc2cc(S(=O)(=O)c3ccc(Cl)cc3)c(O)c(C)c2C)cc1 | -30% | 5% | 0% | 0% | -10%
O=C(N/C=C/c1ccccc1)Nc1ccc(Cl)cc1 | 5µM*[quencher] | 0% | 4% | ? | ?
COC(=O)C1=C(C(=O)OC)[C@@H]2N(C)c3ccc(OC)cc3[C@@]23C[C@@H](C(=O)OC)N(S(=O)(=O)c2cccs2)C3=N1 | -24%[11.6 µM] | 1%[11.2 µM] | 7%[11.2 µM] | -15%[11.5 µM] | 2%[11.6 µM]
COc1cc(/C=N/O)cc(Cl)c1OC | 5% | 2% | -5% | 6% | 2%
CCOc1ccc(NC(=S)N(CCc2c(C)[nH]c3ccccc23)Cc2ccco2)cc1 | 13µM*[quencher] | -3% | 0% | ? | ?
Oc1ccccc1/C=N/NC(=S)NC1CC2CC1C1C=CCC21 (stereo unspecified) | 13µM*[quencher] | -6% | -5% | -11% | -13%
CCOC(=O)c1sc(NC(=O)c2ccc(C)s2)cc1C | ? | 2% | -12% | -7% | -7%
COc1cc(/C=N/NC(=O)c2cccc([N+](=O)[O-])c2)ccc1OC(=O)c1ccco1 | ? | -3% | 1% | ? | -1%
CCOc1ccc(C(=O)N/N=C/c2ccc(-c3ccc(S(=O)(=O)Nc4ncccn4)cc3)o2)cc1 | -19% | -6% | -13% | ? | -1%
CC(=O)Nc1ccc(N2N=C(C)C(N=Nc3ccccc3)C2=O)cc1 (stereo unspecified) | -30% | -6% | 1% | 4.5µM* | 4%
